Laboratory results reported in PubChem BioAssay AID1135 (Sanford-Burnham Center for Chemical Genomics, 2008).
Screen size: about 200,000 compounds; about 65 (0.03%) were called active. Shown is part of a subset that was picked to be rich in actives. Unmarked numbers belong to inactive results.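 The calls were made as follows: active = over 50% inhibition of tissue-nonspecific alkaline phosphatase at 20 µM in the single-dose screen; inactive = the rest.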

target: Alkaline phosphatase, tissue-nonspecific isozyme (Homo sapiens) (UniProt P05186); assay: human TNAP enzyme inhibitors, primary screen, biochemical, luminescent, high phosphate acceptor level, uHTS (AID 1135); conditions: purified TNAP, CDP-star luminescence, 1 M DEA; at 20 µM; hits give high values;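 also: plate controls were DMSO wells for no effect and EDTA-quenched wells as full inhibition for full effect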
Sequence (P05186 whole entry, looked up): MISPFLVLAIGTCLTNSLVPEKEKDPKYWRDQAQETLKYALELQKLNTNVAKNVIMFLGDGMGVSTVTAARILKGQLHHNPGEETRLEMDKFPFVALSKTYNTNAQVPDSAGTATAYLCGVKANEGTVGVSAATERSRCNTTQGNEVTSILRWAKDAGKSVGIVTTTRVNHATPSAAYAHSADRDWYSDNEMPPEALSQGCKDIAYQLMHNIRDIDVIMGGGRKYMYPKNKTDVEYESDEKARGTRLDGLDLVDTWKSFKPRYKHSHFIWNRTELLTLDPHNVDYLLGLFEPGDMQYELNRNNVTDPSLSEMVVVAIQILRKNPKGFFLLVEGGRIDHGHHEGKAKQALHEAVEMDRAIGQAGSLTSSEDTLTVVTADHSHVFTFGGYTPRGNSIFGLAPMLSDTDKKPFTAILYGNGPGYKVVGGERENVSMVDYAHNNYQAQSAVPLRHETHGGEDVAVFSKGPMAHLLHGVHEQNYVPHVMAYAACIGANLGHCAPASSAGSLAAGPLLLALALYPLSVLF

In order of rising inhibition:
1. CC(C)(C)n1nc2c(c1NC(=O)c1cc3ccccc3o1)CSC2  -7.4%
2. CCn1c(SCC(=O)Nc2nc(C)cs2)nnc1C(C)NC(=O)c1ccccc1 (stereo unspecified)  -5.3%
3. CCCC(=O)NC(=S)Nc1ccc(CN2CCOCC2)cc1  -4.1%
4. COCCCNC(=O)CNC(=S)N(Cc1cc(OC)c(OC)c(OC)c1)C1CCCC1  -4.1%
5. COc1ccc([N+](=O)[O-])cc1NC(=O)CC1SC(=Nc2cccc(C)c2C)N(/N=C(\C)c2ccc(C)cc2)C1=O (stereo unspecified)  -3.9%
6. O=C(c1cc(Cl)cc(Cl)c1)N1CCC(=O)N(C(COCc2ccccc2)Cc2ccccc2)CC1 (stereo unspecified)  -3.9%
7. Cc1cc(-c2n[nH]c(=S)n2-c2ccc(C)c(C)c2)no1  -3%
8. CC(C)(C)NC(=O)CN(C(=O)c1ccc(Cl)nc1)c1cccc2ccccc12  -2.9%
9. Cc1nnc(SCc2cccc(Cl)c2)n(N)c1=O  -2.2%
10. COc1cc(C(=O)Nc2cc(C(F)(F)F)ccc2-n2cncn2)cc(OC)c1OC  -1.7%
11. CCn1c(C(C)NC(=O)c2ccc(C)cc2)n[nH]c1=S (stereo unspecified)  -0.4%
12. CC(=O)Nc1ccc(NC(=O)C(C)OC(=O)c2ccccc2C(=O)c2ccc(Cl)c([N+](=O)[O-])c2)cc1 (stereo unspecified)  0.3%
13. O=C(Nc1ccc2c(c1)OCO2)c1sc2cc(Cl)ccc2c1Cl  0.3%
14. Cc1cc(C)c(NC(=O)c2oc3ccccc3c2COc2ccccc2)c(C)c1  0.7%
15. O=C(COc1cc(Cl)c(Cl)cc1Cl)NC(=O)NC1CCCC1  0.7%
16. O=C(NCc1ccncc1)NC12CC3CC(CC(C3)C1)C2  2.3%
17. NS(=O)(=O)c1ccc(CCNC(=O)c2ccc(Cl)cc2[N+](=O)[O-])cc1  5.9%
18. Cc1[nH][nH]c(=O)c1C(c1ccc(-c2ccc(Cl)cc2)o1)c1c(C)[nH][nH]c1=O  10.3%
19. CC(CNc1ccc([N+](=O)[O-])c2cccnc12)Nc1c([N+](=O)[O-])cc(C(F)(F)F)cc1[N+](=O)[O-] (stereo unspecified)  13.7%
20. Cc1[nH][nH]c(=O)c1C(c1ccc2c(c1)OCO2)c1c(C)[nH][nH]c1=O  44%

In the case of `CCOc1ccc(C(c2c(C)[nH][nH]c2=O)c2c(C)[nH][nH]c2=O)cc1OCC`, the inhibition is reported as 71.4% (active).
